Test results as given in publication PMC7862700, “An all-to-all approach to the identification of sequence-specific readers for epigenetic DNA modifications on cytosine”.

Assays:
Experiment in all cases: DAPPL (digital affinity profiling via proximity ligation, sequencing); 10 mM Tris-HCl pH 7.5, 50 mM NaCl, 1 mM DTT, 4% glycerol, room temperature, 30 min; GST-TFs on glutathione beads, 16-mer random dsDNA library, 0.1% formaldehyde crosslink after washing; high values mean tight binding
Details in all cases: protein: recombinant; tags: N-terminal GST; dsDNA, one strand shown
ERF = target: T1, ERF (Homo sapiens, UniProt P50548 1-548)
T1 sequence: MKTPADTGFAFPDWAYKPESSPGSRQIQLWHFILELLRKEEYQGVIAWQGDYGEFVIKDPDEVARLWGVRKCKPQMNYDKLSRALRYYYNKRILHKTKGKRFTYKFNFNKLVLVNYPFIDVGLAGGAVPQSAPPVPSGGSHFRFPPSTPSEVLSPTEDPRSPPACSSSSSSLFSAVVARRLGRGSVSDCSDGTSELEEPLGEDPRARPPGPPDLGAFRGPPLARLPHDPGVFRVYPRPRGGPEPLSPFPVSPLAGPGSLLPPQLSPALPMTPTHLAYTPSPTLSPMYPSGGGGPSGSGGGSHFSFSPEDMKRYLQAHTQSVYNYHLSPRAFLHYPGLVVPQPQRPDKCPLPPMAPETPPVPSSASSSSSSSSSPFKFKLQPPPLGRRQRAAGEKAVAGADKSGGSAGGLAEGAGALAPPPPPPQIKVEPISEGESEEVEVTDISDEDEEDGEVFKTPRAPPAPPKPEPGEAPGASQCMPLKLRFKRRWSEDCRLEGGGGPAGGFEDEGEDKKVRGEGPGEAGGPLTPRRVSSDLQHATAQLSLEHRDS
Summary of the method: (§1)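 Binding signal is each hexamer's read frequency for a factor divided by its frequency in the tag-only sample. The factors were GST-fused human transcription factors from yeast, captured on glutathione beads, DNA-barcoded and pooled with that sample. Pools were incubated with 200 nmole of a random double-stranded 16-mer DNA library in Tris/NaCl/DTT/glycerol buffer at room temperature for 30 min, then washed, crosslinked with 0.1% formaldehyde, proximity-ligated with BsaI/T4 ligase (1 h, 37 °C), PCR-amplified and sequenced on an Illumina NextSeq500.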

ETV3L = target: T2, ETV3L (Homo sapiens, UniProt Q6ZN32 1-361)
T2 sequence: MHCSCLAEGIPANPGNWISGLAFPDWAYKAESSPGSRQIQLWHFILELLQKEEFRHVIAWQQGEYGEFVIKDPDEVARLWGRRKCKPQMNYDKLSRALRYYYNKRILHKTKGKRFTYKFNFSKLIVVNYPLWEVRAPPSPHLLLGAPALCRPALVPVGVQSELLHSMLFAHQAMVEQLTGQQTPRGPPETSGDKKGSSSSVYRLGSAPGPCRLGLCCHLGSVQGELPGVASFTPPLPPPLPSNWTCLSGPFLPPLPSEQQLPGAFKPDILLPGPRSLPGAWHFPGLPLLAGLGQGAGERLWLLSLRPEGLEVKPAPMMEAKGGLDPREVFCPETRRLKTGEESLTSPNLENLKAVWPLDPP
Summary of the method: as §1

ETS2 = target: T3, ETS2 (Homo sapiens, UniProt P15036 1-469)
T3 sequence: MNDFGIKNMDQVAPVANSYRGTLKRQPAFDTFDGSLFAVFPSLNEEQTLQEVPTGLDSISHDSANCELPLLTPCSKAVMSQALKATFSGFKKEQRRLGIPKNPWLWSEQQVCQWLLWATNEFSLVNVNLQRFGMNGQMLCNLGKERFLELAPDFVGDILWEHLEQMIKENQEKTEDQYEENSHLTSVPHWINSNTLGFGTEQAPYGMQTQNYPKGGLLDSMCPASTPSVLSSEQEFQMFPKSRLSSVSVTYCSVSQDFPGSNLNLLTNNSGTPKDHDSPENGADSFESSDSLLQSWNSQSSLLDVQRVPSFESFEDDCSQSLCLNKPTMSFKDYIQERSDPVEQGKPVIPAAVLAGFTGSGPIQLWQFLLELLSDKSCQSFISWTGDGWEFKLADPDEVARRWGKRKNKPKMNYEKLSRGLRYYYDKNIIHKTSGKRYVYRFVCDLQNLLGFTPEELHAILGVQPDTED
Summary of the method: as §1

SPDEF = target: T4, SPDEF (Homo sapiens, UniProt O95238 1-335)
T4 sequence: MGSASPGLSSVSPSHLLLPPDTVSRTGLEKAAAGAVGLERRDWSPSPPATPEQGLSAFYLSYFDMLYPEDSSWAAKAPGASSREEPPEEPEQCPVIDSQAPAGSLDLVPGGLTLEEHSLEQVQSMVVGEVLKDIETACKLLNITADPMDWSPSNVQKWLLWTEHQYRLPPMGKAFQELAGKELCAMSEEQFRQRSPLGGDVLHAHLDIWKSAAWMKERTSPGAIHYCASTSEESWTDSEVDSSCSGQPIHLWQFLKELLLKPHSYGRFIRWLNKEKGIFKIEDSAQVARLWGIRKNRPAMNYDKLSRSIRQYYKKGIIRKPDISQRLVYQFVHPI
Summary of the method: as §1

ETV7 = target: T5, ETV7 (Homo sapiens, UniProt Q9Y603 1-341)
T5 sequence: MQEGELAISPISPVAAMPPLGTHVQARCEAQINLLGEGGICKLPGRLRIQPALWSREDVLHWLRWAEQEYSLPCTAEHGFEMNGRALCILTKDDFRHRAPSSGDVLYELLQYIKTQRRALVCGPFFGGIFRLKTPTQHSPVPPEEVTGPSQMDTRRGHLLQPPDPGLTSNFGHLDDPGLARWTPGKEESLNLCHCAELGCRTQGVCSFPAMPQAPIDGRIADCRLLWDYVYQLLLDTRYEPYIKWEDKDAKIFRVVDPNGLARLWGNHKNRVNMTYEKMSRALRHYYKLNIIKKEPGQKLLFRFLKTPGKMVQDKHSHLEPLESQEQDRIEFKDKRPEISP
Summary of the method: as §1

ELF5 = target: T6, ELF5 (Homo sapiens, UniProt Q9UKW6-2 1-255)
T6 sequence: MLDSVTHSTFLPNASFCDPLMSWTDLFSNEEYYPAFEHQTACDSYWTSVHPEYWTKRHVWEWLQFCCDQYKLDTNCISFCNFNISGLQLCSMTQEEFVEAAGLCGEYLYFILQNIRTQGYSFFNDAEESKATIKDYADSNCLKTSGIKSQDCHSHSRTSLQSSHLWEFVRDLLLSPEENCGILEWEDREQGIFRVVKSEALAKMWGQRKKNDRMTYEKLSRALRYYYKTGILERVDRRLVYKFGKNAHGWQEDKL
Summary of the method: as §1

ETV3 = target: T7, ETV3 (Homo sapiens, UniProt P41162-2 1-143)
T7 sequence: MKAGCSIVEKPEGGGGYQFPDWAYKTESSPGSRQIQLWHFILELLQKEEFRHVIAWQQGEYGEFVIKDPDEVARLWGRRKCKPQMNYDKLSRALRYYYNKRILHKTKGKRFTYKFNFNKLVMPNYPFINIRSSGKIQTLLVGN
Summary of the method: as §1

ETV6 = ETV6 (Homo sapiens, UniProt P41212 1-452)
Summary of the method: as §1

Sequence of ETV6 (P41212 whole entry): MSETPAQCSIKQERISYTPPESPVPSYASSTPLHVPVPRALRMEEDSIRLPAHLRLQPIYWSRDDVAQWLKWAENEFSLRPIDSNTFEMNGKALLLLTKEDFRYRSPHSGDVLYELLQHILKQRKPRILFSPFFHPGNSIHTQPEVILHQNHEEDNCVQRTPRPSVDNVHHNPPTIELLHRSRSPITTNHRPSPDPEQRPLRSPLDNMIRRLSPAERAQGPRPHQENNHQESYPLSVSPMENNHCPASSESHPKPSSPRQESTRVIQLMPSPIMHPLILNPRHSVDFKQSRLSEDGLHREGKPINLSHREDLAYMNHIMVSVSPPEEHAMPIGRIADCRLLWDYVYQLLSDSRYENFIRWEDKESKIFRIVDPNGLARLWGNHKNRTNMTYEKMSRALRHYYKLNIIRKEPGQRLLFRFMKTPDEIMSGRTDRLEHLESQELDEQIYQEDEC

## CCCACA
ERF
  binding signal: 1.12 fold enrichment (6-mer frequency, TF over GST control)
ETV3L
  binding signal: 1.1 fold enrichment (6-mer frequency, TF over GST control)
ETS2
  binding signal: 1.13 fold enrichment (6-mer frequency, TF over GST control)
SPDEF
  binding signal: 1.22 fold enrichment (6-mer frequency, TF over GST control)
ETV7
  binding signal: 1.05 fold enrichment (6-mer frequency, TF over GST control)
ELF5
  binding signal: 1.13 fold enrichment (6-mer frequency, TF over GST control)
ETV3
  binding signal: 1.1 fold enrichment (6-mer frequency, TF over GST control)
ETV6
  binding signal: 1.14 fold enrichment (6-mer frequency, TF over GST control)

## ACCCGG
ERF
  binding signal: 1.48 fold enrichment (6-mer frequency, TF over GST control)
ETV3L
  binding signal: 1.69 fold enrichment (6-mer frequency, TF over GST control)
ETS2
  binding signal: 1.79 fold enrichment (6-mer frequency, TF over GST control)
SPDEF
  binding signal: 2.23 fold enrichment (6-mer frequency, TF over GST control)
ETV7
  binding signal: 1.55 fold enrichment (6-mer frequency, TF over GST control)
ELF5
  binding signal: 1.91 fold enrichment (6-mer frequency, TF over GST control)
ETV3
  binding signal: 1.82 fold enrichment (6-mer frequency, TF over GST control)
ETV6
  binding signal: 1.7 fold enrichment (6-mer frequency, TF over GST control)

## GCCCTC
ERF
  binding signal: 1.26 fold enrichment (6-mer frequency, TF over GST control)
ETV3L
  binding signal: 1.09 fold enrichment (6-mer frequency, TF over GST control)
ETS2
  binding signal: 1.24 fold enrichment (6-mer frequency, TF over GST control)
SPDEF
  binding signal: 1.08 fold enrichment (6-mer frequency, TF over GST control)
ETV7
  binding signal: 1.22 fold enrichment (6-mer frequency, TF over GST control)
ELF5
  binding signal: 1.1 fold enrichment (6-mer frequency, TF over GST control)
ETV3
  binding signal: 1.17 fold enrichment (6-mer frequency, TF over GST control)
ETV6
  binding signal: 1.05 fold enrichment (6-mer frequency, TF over GST control)

## ACAATG
ERF
  binding signal: 1.12 fold enrichment (6-mer frequency, TF over GST control)
ETV3L
  binding signal: 1.03 fold enrichment (6-mer frequency, TF over GST control)
ETS2
  binding signal: 1.09 fold enrichment (6-mer frequency, TF over GST control)
SPDEF
  binding signal: 1.03 fold enrichment (6-mer frequency, TF over GST control)
ETV7
  binding signal: 1.12 fold enrichment (6-mer frequency, TF over GST control)
ELF5
  binding signal: 1.08 fold enrichment (6-mer frequency, TF over GST control)
ETV3
  binding signal: 1.11 fold enrichment (6-mer frequency, TF over GST control)
ETV6
  binding signal: 1.06 fold enrichment (6-mer frequency, TF over GST control)

## ATATAT
ERF
  binding signal: 1.51 fold enrichment (6-mer frequency, TF over GST control)
ETV3L
  binding signal: 1.41 fold enrichment (6-mer frequency, TF over GST control)
ETS2
  binding signal: 1.39 fold enrichment (6-mer frequency, TF over GST control)
SPDEF
  binding signal: 1.43 fold enrichment (6-mer frequency, TF over GST control)
ETV7
  binding signal: 1.29 fold enrichment (6-mer frequency, TF over GST control)
ELF5
  binding signal: 1.42 fold enrichment (6-mer frequency, TF over GST control)
ETV3
  binding signal: 1.41 fold enrichment (6-mer frequency, TF over GST control)
ETV6
  binding signal: 1.44 fold enrichment (6-mer frequency, TF over GST control)

## CTCGTA
ERF
  binding signal: 1.23 fold enrichment (6-mer frequency, TF over GST control)
ETV3L
  binding signal: 1.43 fold enrichment (6-mer frequency, TF over GST control)
ETS2
  binding signal: 1.37 fold enrichment (6-mer frequency, TF over GST control)
SPDEF
  binding signal: 1.2 fold enrichment (6-mer frequency, TF over GST control)
ETV7
  binding signal: 1.11 fold enrichment (6-mer frequency, TF over GST control)
ELF5
  binding signal: 1.28 fold enrichment (6-mer frequency, TF over GST control)
ETV3
  binding signal: 1.23 fold enrichment (6-mer frequency, TF over GST control)
ETV6
  binding signal: 1.2 fold enrichment (6-mer frequency, TF over GST control)

## AAAAAA
ERF
  binding signal: 1.35 fold enrichment (6-mer frequency, TF over GST control)
ETV3L
  binding signal: 1.28 fold enrichment (6-mer frequency, TF over GST control)
ETS2
  binding signal: 1.34 fold enrichment (6-mer frequency, TF over GST control)
SPDEF
  binding signal: 1.21 fold enrichment (6-mer frequency, TF over GST control)
ETV7
  binding signal: 1.31 fold enrichment (6-mer frequency, TF over GST control)
ELF5
  binding signal: 1.29 fold enrichment (6-mer frequency, TF over GST control)
ETV3
  binding signal: 1.33 fold enrichment (6-mer frequency, TF over GST control)
ETV6
  binding signal: 1.35 fold enrichment (6-mer frequency, TF over GST control)

## CCCTGG
ERF
  binding signal: 1.24 fold enrichment (6-mer frequency, TF over GST control)
ETV3L
  binding signal: 1.16 fold enrichment (6-mer frequency, TF over GST control)
ETS2
  binding signal: 1.06 fold enrichment (6-mer frequency, TF over GST control)
SPDEF
  binding signal: 1.02 fold enrichment (6-mer frequency, TF over GST control)
ETV7
  binding signal: 1.26 fold enrichment (6-mer frequency, TF over GST control)
ELF5
  binding signal: 1.06 fold enrichment (6-mer frequency, TF over GST control)
ETV3
  binding signal: 1.13 fold enrichment (6-mer frequency, TF over GST control)
ETV6
  binding signal: 1.05 fold enrichment (6-mer frequency, TF over GST control)
